# Compound activity (PubChem BioAssay)
# Gal4-VP16 FLuc = inhibits Gal4-VP16 luciferase reporter, ROR gamma counter-screen | Potency, µM (series often up to 53.6 µM), usual class: inhibitors | Drosophila S2 Gal4-VP16 UAS-luciferase, luminescence, 20 h | 3.5% of 310,000 active | AID 2546;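 also: Gal4-VP16 expression switched on by copper sulfate through the metallothionein promoter; nearly all actives have a fitted effect of over 50% in size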
# TrxR1 inh = blocks rat thioredoxin reductase 1 | O89049 | recombinant rTrxR1, NADPH fluorescence consumption, selenite substrate | Potency, µM (highest dose often 114 µM), hits mostly inhibitors | 1% of 390,000 active | AID 588453; also: nearly all actives have a fitted effect of over 65% in size
#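 Rat TrxR1 (90 nM in the dispensed reagent) was pre-reduced with 400 uM NADPH for 5 min at room temperature, then incubated with compound for 15 min. After 400 uM selenite was added, NADPH fluorescence (Ex 340/Em 450 nm) was followed for 8 min.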
# TrxR1 substrate = substrates of rat thioredoxin reductase 1; O89049; purified TrxR1 substrate turnover, NADPH consumption readout; Potency, µM (doses to about 114 µM); 0.01% of 390,000 active; AID 588456; also: nearly all actives have a fitted effect of over 50% in size
#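 Rat TrxR1, dispensed at 90 nM, was prereduced with 400 uM NADPH (final) for 5 min at ~22 deg C, then incubated with compound 15 min before 400 uM selenite. A first-read NADPH fluorescence drop versus no-compound background flagged substrates.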
# RORg inh = ROR gamma (mouse) transcription inhibition; Drosophila S2 Gal4-RORgamma UAS-luciferase reporter, 20 h; Potency, µM (highest dose often 53.6 µM), hits mostly inhibitors; 5.4% of 310,000 active; AID 2551; also: nearly all actives have a fitted effect of over 60% in size
#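 A Gal4/UAS one-hybrid system in insect cells: metallothionein-promoter Gal4–ROR gamma fusion plus Photinus luciferase reporter. Copper sulfate 700 uM final, 20 hr ambient incubation, luminescent detection after 10 min with reagent.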
# FBPA coupling cs = counter-screen for Giardia aldolase inhibitors: coupling enzyme system | 0.67% of 290,000 active | activity change, negative = inhibition, % at 58.2 µM, hits read low | coupling enzyme system counterscreen, AmpLite Red fluorescence; in the data active = activity change below about -30%
#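 Fluorescence at 525 nm excitation and 598 nm emission measured inhibition of the coupled detection system without aldolase. Compounds (at 57.5 uM final) were preincubated 10 min at room temperature with coupling enzyme reagent before a 20 min substrate/AmpLite Red step.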
# GALK inhibitor = blocks human galactokinase activity; P51570; Purified GALK, Kinase-Glo residual ATP luminescence; Potency, µM (top dose mostly 57.5 µM), usual class: inhibitors; 0.007% of 270,000 active; AID 1868
# Target sequence (P51570 whole entry, looked up): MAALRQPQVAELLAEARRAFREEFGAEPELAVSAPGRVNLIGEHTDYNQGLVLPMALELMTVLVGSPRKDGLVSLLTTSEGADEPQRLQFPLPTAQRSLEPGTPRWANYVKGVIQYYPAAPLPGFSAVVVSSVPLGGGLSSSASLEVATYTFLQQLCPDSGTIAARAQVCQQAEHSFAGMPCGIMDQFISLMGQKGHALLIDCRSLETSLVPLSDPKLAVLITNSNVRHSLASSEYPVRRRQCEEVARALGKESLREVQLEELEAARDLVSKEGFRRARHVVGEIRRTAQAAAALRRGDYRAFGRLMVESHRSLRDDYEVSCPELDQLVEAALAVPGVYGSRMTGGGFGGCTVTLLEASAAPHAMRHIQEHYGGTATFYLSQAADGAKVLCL
#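 Compounds were pin-transferred into ATP buffer (35 uM final), then GALK plus galactose (5 nM, 100 uM final) was added. After 1 h at room temperature, Kinase-Glo Plus was added and luminescence read after 10 min.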
# A number is an active result; - = inactive; ? = inconclusive; . = not tested or not shown; [ ] = remark or other dose. This is a sample that favours compounds with a hit; in the whole collection about 5.9% have one here. Unless noted, calls follow the shape of the dose curve; as a rule, active = well fitted curve in the direction sought with a large enough effect; inconclusive = small, poorly fitted or top-dose-only effect, or another doubt; inactive = no such curve, though single readings can be large; an effect the other way counts as inactive or inconclusive.
SMILES,Gal4-VP16 FLuc,TrxR1 inh,TrxR1 substrate,RORg inh,FBPA coupling cs,GALK inhibitor
CCOC(=O)c1cnc(-n2nc(C)cc2C)nc1N(C)C,4.5µM,-,-,1.1µM,-,-
O=C(NNC1=Nc2ccccc2SC1)c1ccc(Cl)cc1,5.6µM,-,-,1.1µM,-,-
Nn1c(Cc2ccccc2)n[nH]c1=S,-,-,-,-,-,-
S=C(NCCc1ccccn1)Nc1cccc(Cl)c1,7.94µM,-,-,5.01µM,-,-
Cc1ccc(C(C)C)c(OCc2ccc(C(=O)N/N=C/c3cccc(O)c3O)cc2)c1,2.51µM,-,-,1µM,-,-
Cc1ccc(NC(=S)Nc2ccc(Cl)c(Cl)c2)c(OC(F)F)c1,?,?,-,?,-,-
CCN(C[C@H]1N[C@@](CC)(C(=O)OC)[C@H]2C(=O)N(Cc3ccccc3)C(=O)[C@@H]12)C(=O)NC(C)C,.,-,-,.,.,.
Cc1ccc(NC(=O)c2ccc([N+](=O)[O-])o2)cc1C,-,?,-,7.9µM,-,-
FC(F)(F)c1ccccc1-n1c(CN2CCCCC2)n[nH]c1=S,-,-,-,11µM,-,-
Cc1ccc(F)cc1NC(=O)N1CCNC(=O)C1CC(=O)Nc1cc(Cl)ccc1Cl (stereo not drawn),-,-,-,-,.,-
COc1cc(N(C)C)ccc1/C=C1\C=Cc2ccccc21,.,-,-,.,.,.
CCCN=C(C)c1c(-c2ccccc2)[nH]n(-c2nc3ccccc3s2)c1=O,-,-,-,2.5µM,-,-
COc1cnc(-c2ccccn2)nc1Sc1ccccc1Cl,10µM,-,-,2.5µM,-,-
CC(Oc1ccccc1Cl)C(=O)Nc1ccc(S(=O)(=O)N2CCN(C)CC2)cc1 (stereo not drawn),.,20µM,-,.,.,.
Cc1cc(NC(=O)C2CC(c3ccc(Cl)cc3)=NO2)no1 (stereo not drawn),-,-,-,-,-,-
CC1C/C(=N/NC(=O)c2ccc(CSc3nc4ccccc4[nH]3)cc2)CC(C)(C)C1 (stereo not drawn),-,-,-,-,-,-
O=S1(=O)Nc2c(ccc3cccnc23)-c2ccccc21,2.5µM,-,-,1.3µM,-,-
CC(CNC(=O)COc1ccccc1)OC(=O)Nc1ccc(Cl)c(Cl)c1 (stereo not drawn),-,-,-,-,-,-
CCNc1ccccc(C(=O)/C=C/c2ccc3c(c2)OCO3)c1=O,?,?,-,7.9µM,-,-
Nc1ccc(C(=O)N/N=C\C=C\c2cccc([N+](=O)[O-])c2)cc1,-,-,-,?,-,-
CCn1nc(C(=O)OCC(=O)N2CCc3ccccc32)c2ccccc2c1=O,-,-,-,?,-,-
CC(NC(=O)C1CCCCC1)c1ccc2c(c1)OCCO2 (stereo not drawn),-,-,-,-,-,-
COC(=O)c1ccc(NC(=O)CCCCCn2nnc3ccccc3c2=O)cc1,-,-,-,-,-,-
Cc1ccc(S(=O)(=O)N(CC(=O)Nc2ccc3c(c2)OCO3)c2ccc(C)c(Cl)c2)cc1,.,-,-,.,.,.
Cc1cc(N/N=C2\CC(C)CC(C)(C)C2)nc2ccccc12 (stereo not drawn),-,-,-,12.6µM,-,-
SMILES,Gal4-VP16 FLuc,TrxR1 inh,TrxR1 substrate,RORg inh,FBPA coupling cs,GALK inhibitor
Cc1nc2ccc3nc(NC(=O)c4ccc5c(c4)OCCO5)sc3c2s1,-,-,-,-,-,-
COCCNC(=S)N/N=C/c1ccccc1C(=O)O,-,-,-,-,-,-
Cn1c(-c2csc(-c3ccccc3)n2)n[nH]c1=S,-,-,-,-,-,-
COc1ccc(CCNC(=O)/C=C/c2ccco2)cc1,-,35µM,-,?,-,-
CC1CCc2c(sc3ncnc(SCC(=O)c4ccccc4)c23)C1 (stereo not drawn),-,-,-,-,-,-
CC1CCC2(CC1)NC(=O)N(CC(=O)Nc1cccc(S(=O)(=O)N3CCCC3)c1)C2=O (stereo not drawn),.,-,-,.,.,.
O=S(=O)(c1ccc2c(c1)C(=NO)c1cc(S(=O)(=O)N3CCCCC3)ccc1-2)N1CCCCC1,3.2µM,-,-,3.5µM,-,-
CC(Oc1ccccc1)C(=O)N1CCC2(CC1)Oc1ccc(F)cc1C(=O)C21CC(c2ccccc2)=NO1 (stereo not drawn),.,-,-,.,.,.
COc1ccc(/C=C2/SC(=S)N(CCCC(=O)N3CCN(C)CC3)C2=O)cc1,2.5µM,-,-,1.4µM,-,-
O=C(N/N=C\c1cn(-c2ccccc2)nc1-c1ccccc1)c1ccc(Br)o1,4µM,-,-,1.4µM,-,-
CC1=C(c2ccc(C)c(C)c2)S(=O)(=O)N(Cc2ccc(C(=O)NCc3ccccc3F)cc2)C1=O,.,-,-,.,.,.
CN(C)c1ccc(-c2ccc3ncnc(-n4ccnc4)c3c2)cc1,13µM,.,.,7.1µM,-,.
CC(=O)C(Sc1ncnc2sc3c(c12)CCCC3)C(C)=O,15.8µM,-[11.4 µM],-[11.4 µM],11.2µM,-,-
CCOc1c(Cl)cc(CNCC(O)c2ccccc2)cc1OC (stereo not drawn),?,-,-,7.1µM,-,-
O=C(COC(=O)Cn1nnc2ccccc21)Nc1ccccc1Br,-,-,-,-,-,-
COc1cccc(NC(=O)c2ccc3c(c2)N(C)CCS3)c1,-,-,-,-,-,.
CC(=O)NC(=S)Nc1ccccc1F,?,-,-,?,-,-
C=CCc1cccc(/C=N/NC(=O)CN2CCN(Cc3ccccc3)CC2)c1O,10µM,.,.,1.1µM,-,.
O=C(CCl)N(C1CCCC1)C1CCS(=O)(=O)C1 (stereo not drawn),15.8µM,?,-,?,-,-
COc1ccc(C(=O)/C=C/C(=O)N(Cc2ccc3c(c2)OCO3)C(C(=O)NC2CCCCC2)c2ccncc2)c(O)c1 (stereo not drawn),?,-,-,?,-,.
Cc1cc(C)n(-c2ccc(C(=O)Nc3cccc(S(=O)(=O)N(C)C)c3)cc2)n1,7.08µM,-,-,?,-,-
Cn1ncc([N+](=O)[O-])c1C(=O)Nc1nc2ccccc2n1CCN1CCCCC1,?,-,-,3.55µM,-,.
Cc1ccc(S(=O)(=O)N[C@@H](Cc2ccccc2)C(=O)CCl)cc1,16µM,?,-,?,-,-
CCCCNC(=O)Nc1nnc(-c2ccc(OCC)cc2)o1,5.62µM,-,-,7.08µM,-,-
Cc1ccc(/C=N/Nc2cccc3cccnc23)c(O)c1,?,?,-,10µM,-,-
Cc1cccc(CC2CC(=O)N(c3nc4ccccc4s3)C2=O)c1 (stereo not drawn),-,-,-,-,-,-
O=C(c1ccc2nc(-c3ccco3)c(-c3ccco3)nc2c1)N1CCN(c2ncccn2)CC1,-,13µM,-,-,.,-
